Values joined by “and” are separate entries in the source; they are usually repeats but may differ in a detail not shown here. Equal values may be shown once. Results filed as inconclusive are left out. More than one record can exist for a structure, and the calls need not agree. Active and inactive are the calls of the source. Rule for the calls, unless noted: active = hit-call score of the fitted dose curve at least 0.9, where 1 is the maximum; inactive = score below 0.9.
Columns and labels:
[1] = CCTE_Shafer_MEA_acute_spike_number: CCTE's Neural Acute Assay for Total Number of Spikes, Shafer Lab (AID 2284008);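 for AC50: curve fitted for decrease in spike count so AC50 reflects inhibitors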
How it was run: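 Rat cortical cultures, DIV 13/15, 37 C. 40 min baseline rec, cpd 0.03-40 uM, 40 min post-dose rec. Band-pass 300-5000 Hz, spike threshold 8x rms; % change in spike count per well, DMSO neg ctrl, loss-of-signal fit.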

[2] = CCTE_Shafer_MEA_acute_firing_rate_mean: CCTE's Neural Acute Assay for Mean Firing Rate, Shafer Lab (AID 2284009);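 note: analyzed for loss of signal so actives lower firing rate relative to DMSO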
How it was run: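 Rat primary cortical neurons on 48-well MEA plates, dosed at 0.03-40 uM on DIV 13 or 15; 40 min spontaneous activity recorded at 37 C before and after compound. Spike rate per electrode averaged per well, expressed as percent change from baseline.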

[3] = CCTE_Harrill_HTTr_Viability_MCF7: CCTE's 6-hour Cell Viability Assessment for the High-Throughput Transcriptomics (HTTr) Platform, in MCF-7 cells cultured in DMEM + 10% fetal bovine serum, Harrill Lab (AID 2284010)
How it was run: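 Membrane integrity was scored by high-content imaging of propidium iodide dye exclusion after a 6 h exposure across an eight-point dilution series. Data were fitted bidirectionally relative to DMSO as negative control and baseline.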

[4] = CCTE_Harrill_HTTr_Apoptosis_MCF7: CCTE's 6-hour Apoptosis Assessment for the High-Throughput Transcriptomics (HTTr) Platform, in MCF-7 cells cultured in DMEM + 10% fetal bovine serum, Harrill Lab (AID 2284011)
How it was run: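 Read-out: CellEvent Caspase 3/7 Green signal by high content imaging, gain-of-signal indicating apoptosis. MCF-7 cells, DMEM + 10% FBS, eight-point dilution series, 6 h exposure. Curves fitted bidirectionally relative to DMSO negative control.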

[5] = CCTE_Harrill_HTTr_CellCount_MCF7: CCTE's Cell Proliferation Assessment for the High-Throughput Transcriptomics (HTTr) Platform, Harrill Lab (AID 2284012; active = hit-call score of the fitted dose curve at least 0.9, where 1 is the maximum;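 note: cells exposed to compound for six hours; intended direction is loss of nuclei count meaning fewer cells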)
How it was run: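 MCF-7 cells were exposed for 6 h to an eight-point dilution series; Hoechst-labeled nuclei were counted by high content imaging. Curves were fitted bidirectionally against DMSO as negative control and baseline, with signal loss indicating reduced cell count.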

[6] = CCTE_Shafer_MEA_acute_burst_number: CCTE's Neural Acute Assay for Single-Electrode Bursts, Shafer Lab (AID 2284013)
How it was run: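 Primary rat cortical neurons on 16-electrode MEA wells, treated on DIV 13 or 15 with compound at 0.03-40 uM. Single-electrode burst count from 40-min recordings at 37 C before and after exposure; percent change from baseline per well, DMSO negative control.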

[7] = CCTE_Shafer_MEA_acute_burst_duration_mean: CCTE's Neural Acute Assay for Mean Burst Duration, Shafer Lab (AID 2284014);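 note: hits are decreases in mean burst duration relative to DMSO controls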
How it was run: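 Rat primary cortical neurons on 48-well MEA, treated at DIV 13 or 15 with 0.03-40 uM in at least 3 wells. Value is percent change in mean burst duration, comparing 40 min recordings at 37 C before and during exposure.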

[8] = CCTE_Shafer_MEA_acute_per_burst_spike_number_mean: CCTE's Neural Acute Assay for Average Number of Spikes Per Burst, Shafer Lab (AID 2284015);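 note: hits are decreases in mean spikes per burst versus baseline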
How it was run: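 We recorded spontaneous network firing of rat cortical neurons for 40 min before and 40 min during exposure to compound at 0.03-40 uM, at 37 C. Spikes were detected adaptively at 8x rms noise, and the change in average spikes per burst was fitted against DMSO.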

[9] = CCTE_Shafer_MEA_acute_interburst_interval_mean: CCTE's Neural Acute Assay for Mean Interburst Interval, Shafer Lab (AID 2284016);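 note: percent change of mean interburst interval versus each well's own pre-dose baseline; curves fitted for decrease in interburst interval relative to DMSO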
How it was run: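 MEA recording of spontaneous network bursting in primary rat cortical cultures; mean interburst interval was compared before and after a 40-min compound exposure (0.03-40 uM) and expressed as percent change, relative to DMSO.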

[10] = CCTE_Shafer_MEA_acute_burst_percentage_mean: CCTE's Neural Acute Assay for Percentage of Spikes in a Burst, Shafer Lab (AID 2284017);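 for AC50: curve fitted for loss of signal so potency reflects decreased burst percentage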
How it was run: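 Compounds were tested at 0.03-40 uM on primary rat cortical neuron networks grown over microelectrodes, with at least three wells per compound. Spontaneous firing was recorded for 40 min before and 40 min after dosing, and the change in burst percentage was computed per well.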

[11] = CCTE_Shafer_MEA_acute_per_network_burst_spike_number_mean: CCTE's Neural Acute Assay for Average Number of Spikes in a Network Burst, Shafer Lab (AID 2284019);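 for AC50: curve fitted for loss of signal so actives reduce spikes per network burst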
How it was run: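 Rat primary cortical neurons on 48-well MEA at DIV 13 or 15, 37 C; compounds 0.03-40 uM, at least three wells each. 40-min baseline then 40-min exposure recording; percent change in mean spikes per network burst.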

[12] = CCTE_Shafer_MEA_acute_per_network_burst_spike_number_std: CCTE's Neural Acute Assay for Standard Deviation of Number of Spikes in a Network Burst, Shafer Lab (AID 2284020);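 note: fitted for decrease in spike-number SD versus DMSO so actives lower it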
How it was run: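 Rat primary cortical neurons on 48-well MEA (16 electrodes/well), treated DIV 13 or 15 at 0.03-40 uM, ≥3 wells per compound. 40 min recordings at 37 C before and after dosing; value is percent change in network-burst spike-number SD, negative direction vs DMSO.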

[13] = CCTE_Shafer_MEA_acute_per_network_burst_electrodes_number_mean: CCTE's Neural Acute Assay for Mean Number of Electrodes in a Network Burst, Shafer Lab (AID 2284021);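 note: curves fitted for decreases only so hits reduce electrodes per burst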
How it was run: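 Readout: % change in mean electrodes active per network burst, post- vs pre-treatment, each well. Spikes detected at 8x rms noise after 300-5000 Hz band-pass; rat cortical cultures, DIV 13/15, compounds 0.03-40 uM, DMSO baseline.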

[14] = CCTE_Shafer_MEA_acute_network_burst_percentage: CCTE's Neural Acute Assay for Percentage of Network Bursts, Shafer Lab (AID 2284022);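 note: curves fitted for loss so actives lower network burst percentage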
How it was run: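 Rat cortical cultures, DIV 13/15; 20 min equilibration, 40 min baseline, compound 0.03-40 uM, 40 min recording, 37 C. Spikes: 300-5000 Hz band-pass, threshold 8x rms noise. Readout: % change in network-burst spike fraction; loss direction vs DMSO.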

[15] = CCTE_Shafer_MEA_acute_cross_correlation_area: CCTE's Neural Acute Assay for Area of Cross Correlation, Shafer Lab (AID 2284024);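 note: area under pooled inter-electrode spike cross-correlation near zero lag as percent change from own baseline; curves fitted for loss of cross-correlation area so actives lower synchrony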
How it was run: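 Rat cortical cultures, DIV 13/15, MEA; spikes detected at 8x rms noise (300-5000 Hz band-pass). Compound 0.03-40 uM, ≥3 wells each. Readout: % change in pooled inter-electrode cross-correlation area vs own baseline; DMSO negative control.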

[16] = CCTE_Shafer_MEA_acute_cross_correlation_HWHM: CCTE's Neural Acute Assay for Cross Correlation at Half Width at Half Maximum, Shafer Lab (AID 2284026);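 note: percent change per well from pre-dose baseline in spike cross-correlogram half width; hits are a decrease in cross-correlogram half width relative to DMSO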
How it was run: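 Read-out: half width at half maximum of action-potential cross-correlogram, percent change versus pre-treatment baseline, fitted in loss direction against DMSO. Rat cortical cultures, DIV 13 or 15, dosed 0.03-40 uM, 40-min recordings at 37 C.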

[17] = CCTE_Shafer_MEA_acute_synchrony_index: CCTE's Neural Acute Assay for Synchrony, Shafer Lab (AID 2284027);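 note: network synchrony index of spontaneous spiking in primary rat cortical neurons on MEAs; fitted for loss of signal so actives lower synchrony relative to DMSO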
How it was run: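 Primary rat cortical neurons on 16-electrode MEA wells were recorded 40 min at baseline (DIV 13 or 15) and 40 min after compound (0.03-40 uM) at 37 C. Synchrony index (0-1) expressed as percent change from baseline, versus DMSO.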

[18] = biological target: Estrogen receptor (Homo sapiens) (UniProt P03372); experiment: CCTE_Deisenroth_AIME_96WELL_LUC_Active: CCTE's 96-well Estrogen Receptor Transactivation Assay with AIME metabolic competence (ERTA luciferase; metabolism positive), Deisenroth Lab (AID 2284023; active = hit-call score of the fitted dose curve at least 0.9, where 1 is the maximum)
How it was run: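 Chemicals pre-incubated 2 h with alginate-immobilized phenobarbital/beta-naphthoflavone-induced male Sprague Dawley rat liver S9, then medium transferred to VM7Luc4E2 cells for 24 h luciferase read-out. 10-point series 0.002 - 200 uM; fitted relative to 17beta-estradiol.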

[19] = biological target: Estrogen receptor (Homo sapiens) (UniProt P03372); experiment: CCTE_Deisenroth_AIME_96WELL_LUC_Inactive: CCTE's 96-well Estrogen Receptor Transactivation Assay without AIME metabolic competence (ERTA luciferase; metabolism negative), Deisenroth Lab (AID 2284025; active = hit-call score of the fitted dose curve at least 0.9, where 1 is the maximum)
How it was run: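 VM7Luc4E2 breast cells, luciferase read 24 h after dosing with medium pre-incubated 2 h on alginate-water lids (metabolism negative). 10-point series 0.002–200 uM, single technical replicate, n≥4; fit relative to 17beta-estradiol.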

[20] = CCTE_Deisenroth_AIME_96WELL_CTox_Active: Cytotoxicity Assessment (CTOX) in CCTE's 96-well Estrogen Receptor Transactivation Assay with AIME metabolic competence (metabolism positive), Deisenroth Lab (AID 2284028; active = hit-call score of the fitted dose curve at least 0.9, where 1 is the maximum)
How it was run: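 Chemicals (0.002–200 uM) were first incubated 2 h with alginate-immobilized phenobarbital/beta-naphthoflavone-induced male rat liver S9; conditioned medium then went onto VM7Luc4E2 cells for 24 h, with viability read by protease-substrate fluorescence, fitted bidirectionally.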

Measured: AC50

Estrogen receptor (Homo sapiens), sequence (P03372 whole entry, looked up): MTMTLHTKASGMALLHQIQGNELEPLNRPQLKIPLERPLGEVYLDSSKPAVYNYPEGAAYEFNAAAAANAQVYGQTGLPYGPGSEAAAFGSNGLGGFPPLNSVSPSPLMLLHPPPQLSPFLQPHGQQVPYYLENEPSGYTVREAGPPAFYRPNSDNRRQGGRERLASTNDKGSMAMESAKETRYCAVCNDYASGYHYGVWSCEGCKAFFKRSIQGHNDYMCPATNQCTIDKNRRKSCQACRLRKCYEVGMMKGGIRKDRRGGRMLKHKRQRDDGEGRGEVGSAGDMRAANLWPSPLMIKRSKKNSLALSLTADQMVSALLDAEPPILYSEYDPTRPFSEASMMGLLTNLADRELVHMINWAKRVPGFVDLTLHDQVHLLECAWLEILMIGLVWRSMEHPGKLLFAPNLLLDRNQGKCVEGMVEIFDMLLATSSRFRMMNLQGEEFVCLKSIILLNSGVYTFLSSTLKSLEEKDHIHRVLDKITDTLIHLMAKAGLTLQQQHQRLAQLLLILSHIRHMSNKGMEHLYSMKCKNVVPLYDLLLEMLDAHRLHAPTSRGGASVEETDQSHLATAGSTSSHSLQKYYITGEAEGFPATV

N#Cc1nn(-c2c(Cl)cc(C(F)(F)F)cc2Cl)c(N)c1S(=O)C(F)(F)F (stereo not drawn)
inactive: [3] | [4] | [5] | [6] | [7] | [8] | [9] | [12] | [14] | [15]
active: [1] 10.3 µM and 9.11 µM | [2] 10.3 µM and 9.11 µM | [8] 1.87 µM | [9] 8.32 µM | [10] 33.4 µM and 24.2 µM | [11] 1.59 µM and 666 nM | [13] 1.36 µM and 1.28 µM | [16] 13.3 µM and 24.6 µM | [17] 33.4 µM and 23.4 µM

CNC(=O)ON=CC(C)(C)SC
not listed: [5] | [18] | [19] | [20]
inactive: all other assays above

CON(C)C(=O)Nc1ccc(Cl)c(Cl)c1
active: [10] 8.54 µM | [16] 6.23 µM | [17] 6.56 µM
not listed: [5] | [18] | [19] | [20]
inactive: all other assays above

CO/C=C(/C(=O)OC)c1ccccc1Oc1cc(Oc2ccccc2C#N)ncn1
active: [9] 11.1 µM | [10] 10.2 µM | [13] 7.21 µM | [14] 11.1 µM | [17] 10.7 µM
not listed: [18] | [19] | [20]
inactive: all other assays above

CC(C)(C)c1ccc(CSc2cnn(C(C)(C)C)c(=O)c2Cl)cc1
inactive: [3] | [4]
active: [1] 0.0249 µM | [2] 0.0249 µM | [6] 0.019 µM | [7] 5.1 µM | [8] 3.63 µM | [9] 0.492 µM | [10] 2.67 µM | [11] 1.64 µM | [12] 2.12 µM | [13] 1.37 µM | [14] 3.29 µM | [15] 0.0277 µM | [16] 4.43 µM | [17] 3.24 µM

Cc1ccc(-c2c(Cl)nc(C#N)n2S(=O)(=O)N(C)C)cc1
active: [9] 6.03 µM
not listed: [5] | [18] | [19] | [20]
inactive: all other assays above

N#CC(CCc1ccc(Cl)cc1)(Cn1cncn1)c1ccccc1 (stereo not drawn)
not listed: [18] | [19] | [20]
inactive: all other assays above

COc1ccc(C(c2ccc(OC)cc2)C(Cl)(Cl)Cl)cc1
active: [10] 19.9 µM | [13] 6.83 µM | [14] 19.9 µM | [18] 1.1 µM | [19] 3.77 µM | [17] 27.4 µM | [20] 102 µM
inactive: all other assays above

COC(=O)C(C)Oc1ccc(Oc2ccc(Cl)cc2Cl)cc1 (stereo not drawn)
active: [10] 20 µM | [14] 25.7 µM | [16] 11.7 µM | [17] 20 µM
not listed: [18] | [19] | [20]
inactive: all other assays above

C=CCC1=C(C)[C@@H](OC(=O)[C@@H]2[C@@H](C=C(C)C)C2(C)C)CC1=O
active: [1] 4.06 µM | [2] 4.06 µM | [6] 4.02 µM | [10] 36.5 µM | [13] 10.8 µM | [14] 31 µM | [16] 36.2 µM | [17] 27.2 µM
not listed: [5] | [18] | [19] | [20]
inactive: all other assays above

CCCCNC(=O)OCC#CI
inactive: [3] | [4] | [5] | [6] | [7] | [8] | [11] | [15]
active: [1] 10.2 µM | [2] 10.2 µM | [9] 31.4 µM | [10] 20 µM | [12] 6.46 µM | [13] 20 µM | [14] 37.1 µM | [16] 31.7 µM | [17] 15.5 µM

CC(C)Oc1cc(-n2nc(C(C)(C)C)oc2=O)c(Cl)cc1Cl
active: [9] 4.16 µM
not listed: [18] | [19] | [20]
inactive: all other assays above

C#CCOS(=O)OC1CCCCC1Oc1ccc(C(C)(C)C)cc1 (stereo not drawn)
active: [1] 9.46 µM | [2] 9.48 µM | [8] 33.6 µM | [10] 32 µM | [16] 20 µM | [17] 32.5 µM
not listed: [18] | [19] | [20]
inactive: all other assays above

CCCCC(CC)COC(=O)c1ccccc1C(=O)OCC(CC)CCCC (stereo not drawn)
inactive: [20]

CCCCOC(=O)c1ccccc1C(=O)OCCCC
inactive: [20]
